Values joined by “and” are separate entries in the source; they are usually repeats but may differ in a detail not shown here. Equal values may be shown once. Some structures have more than one record in an assay (separate samples or runs), and their calls can disagree. Active and inactive are the calls of the source. Rule for the calls: active = hit-call score of the fitted dose curve at least 0.9, where 1 is the maximum; inactive = score below 0.9.

Sequence of Broad substrate specificity ATP-binding cassette transporter ABCG2 (Homo sapiens) (Q9UNQ0 whole entry, looked up): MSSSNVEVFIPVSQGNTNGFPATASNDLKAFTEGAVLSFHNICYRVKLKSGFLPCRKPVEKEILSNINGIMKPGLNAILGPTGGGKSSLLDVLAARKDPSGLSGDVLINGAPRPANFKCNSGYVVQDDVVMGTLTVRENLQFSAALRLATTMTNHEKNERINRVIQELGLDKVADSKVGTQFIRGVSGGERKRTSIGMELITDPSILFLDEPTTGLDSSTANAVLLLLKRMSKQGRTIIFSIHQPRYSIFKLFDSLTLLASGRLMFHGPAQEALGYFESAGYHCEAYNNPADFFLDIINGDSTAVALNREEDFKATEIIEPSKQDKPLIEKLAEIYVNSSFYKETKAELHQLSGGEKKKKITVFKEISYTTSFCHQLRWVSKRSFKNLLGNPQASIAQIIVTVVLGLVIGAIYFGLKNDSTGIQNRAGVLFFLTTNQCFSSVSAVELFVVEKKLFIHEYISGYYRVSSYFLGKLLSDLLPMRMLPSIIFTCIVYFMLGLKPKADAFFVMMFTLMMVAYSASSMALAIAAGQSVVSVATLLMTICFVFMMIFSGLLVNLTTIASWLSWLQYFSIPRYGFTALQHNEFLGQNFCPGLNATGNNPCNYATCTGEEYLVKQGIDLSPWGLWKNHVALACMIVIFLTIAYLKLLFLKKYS

Read-out in this assay: Broad substrate specificity ATP-binding cassette transporter ABCG2 (Homo sapiens) (UniProt Q9UNQ0)
Nature of the assay: LTEA_HepaRG_ABCG2: Life Technologies and Expression Analysis (LTEA) Assay for ABC Transporter (ABCG2) using HepaRG (AID 2283465). The settings on record: mRNA level, 48 h; actives raise or lower the signal. The method, then:
LTEA_HepaRG is a cell based, multiplexed-readout assay that uses HepaRG, a human liver cell line, with measurements taken at 48 hours after chemical dosing on a 96-well plate.LTEA_HepaRG_ABCG2 is one of 102 assay component(s) measured in the LTEA HepaRG cell culture assay. It is a marker of Steatosis/NR mediated transport.Data from the assay component LTEA_HepaRG_ABCG2 was analyzed into 1 endpoint. This assay endpoint, LTEA_HepaRG_ABCG2, was analyzed with bidirectional fitting relative to DMSO as the negative control and baseline of activity. Using a type of inducible reporter, measures of mRNA induction for gain or loss-of-signal activity can be used to understand regulation of transcription factor activity. To generalize the intended target to other relatable targets, this assay endpoint is annotated to the transporter intended target family, where the subfamily is ABC transporter.
A total of 1060 chemcials from the ToxCast library were tested in eight-point concentration-response experiments. Cell culture and cytotoxicity assays were conducted at Thermo Fisher Scientific's Custom Services facility (Madison, WI). A single lot of human HepaRG cells (Thermo Fisher Scientific, Frederick, MD) was used for the cell culture experiments. 96-well format collagen type I coated plates of human HepaRG cells were prepared using established methods. Briefly, cryopreserved HepaRG cells were thawed, plated at a density of approximately 100,000 cells/well in HepaRG Thaw, Plate, and General Purpose media (HPRG770, Thermo Fisher Scientific), and incubated for 48 hours. 0.5% DMSO was selected as vehicle control to balance the requisite need of DMSO in HepaRG cultures to maintain differentiation (for example, baseline metabolism, proportions of hepatocytes vs. cholangiocytes), while enabling further hepatic receptor pathway activation (for example, PXR and CAR) in response to chemical exposure. 48 hours after plating, the culture medium was replaced with HepaRG Serum-Free Incudtion Media. Cells were exposed to each test chemical in duplicate and maintained in CO2 incubators for another 48 hours. Chemical plates were thawed to room temperature and 200x concentrations of treatment groups were prepared. 8-point conentration-reponse curves were made with the highest exposure at 100 uM, followed by half-log dilutions, all in 0.5% DMSO. Each test plate contained variouse controls, induction positive controls (1mM phenobarbital), cytotoxicity positive controls ([…] aflatoxin B1), vehicle controls (0.5% DMSO), and total lysis controls (0.5% DMSO). Cell morphology images were taken using an Essen IncuCyte FLR automated microscope, with six 96-well plates imaged in about 24 minutes. Images were captured and exported and JPEG files. Spent culture media was transfered to black-well plates for the LDH assay, and remaining media was sorted at -80 C for later use. Cells were treated with RLT buffer and frozen until shipped for gene expression analysis. Total RNA was isolated from the cell suspension in 75 uL of Buffer RLT (Qiagen, Germantown, MD 20874) by Quintiles/Expression Analysis (Durham, NC) using a custom isolation procedure. Total RNA from each plate well was transferred to a preamplification plate. Fluidigm's 96.96 Dynamic ArrayTM (Fluidigm, Amsterdam, the Netherlands) technology was used for gene expression analyses by quantitative reverse transcription polymerase chain reaction (qRT-PCR, performed by Quintiles/Expression Analysis, Durham, NC)89. Standard TaqManTM Assays (Applied Biosystems/ThermoFisher Scientific, Foster City, CA) were used to assess the expression of 93 genes selected based on their selectivity and sensitivity to important hepatic receptors known to be modulated by environmental chemicals; importance in human hepatocyte functionality; and hepatotoxicity. […]
By AC50 is commonly meant the midpoint of the concentration-response curve, whichever way the signal moves. Turning to `CC(C)Oc1cc(-n2nc(C(C)(C)C)oc2=O)c(Cl)cc1Cl`, the half-maximal activity concentration (AC50) is 26 µM (active). As to `CCNc1nc(Cl)nc(NC(C)C)n1`, the outcome was inactive. For `COP(N)(=O)SC` (stereo not given), the molecule was classed as inactive. Consider `COC(=O)c1ccccc1C(=O)OC`, for which the outcome was inactive. As for `C#CCOS(=O)OC1CCCCC1Oc1ccc(C(C)(C)C)cc1` (stereo not given), the half-maximal activity concentration (AC50) was 50 µM (active).

Consider `CC1=C(C(=O)Nc2ccccc2)SCCO1`, for which the molecule was called inactive. Turning to `COc1nc(NC(C)C)nc(NC(C)C)n1`, the molecule was classed as inactive. For `CN(C)C(=S)SSC(=S)N(C)C`, the molecule was classed as inactive. As for `Oc1ccccc1-c1ccccc1`, the result was inactive. Regarding `Fc1ccc(Oc2ccnc3cc(Cl)cc(Cl)c23)cc1`, the AC50 is 50 µM (active).

`N#Cc1nn(-c2c(Cl)cc(C(F)(F)F)cc2Cl)c(N)c1S(=O)C(F)(F)F` (stereo not given): the concentration at half-maximal activity (AC50) was 23.5 µM (active). As for `CCOC(=O)CC(SP(=S)(OC)OC)C(=O)OCC` (stereo not given), the call was inactive. Take `N#Cc1cc(Br)c(O)c(Br)c1`: the AC50 is 10.2 µM (active). For `CCCN(CCC)c1c([N+](=O)[O-])cc(S(N)(=O)=O)cc1[N+](=O)[O-]`, the result was inactive and the half-maximal activity concentration (AC50) is 15.8 µM (active). Consider `CC1COC(Cn2cncn2)(c2ccc(Oc3ccc(Cl)cc3)cc2Cl)O1` (stereo not given), for which the concentration at half-maximal activity (AC50) is 12.6 µM (active).

With `Cc1cc(Cl)ccc1OCC(=O)O`, the molecule was classed as inactive. For the molecule `CC(C)(C)c1ccc(CSc2cnn(C(C)(C)C)c(=O)c2Cl)cc1`, the AC50 was 2.89 µM (active). Regarding `CCOc1cc(Oc2ccc(C(F)(F)F)cc2Cl)ccc1[N+](=O)[O-]`, the AC50 was 9.39 µM (active).

With `COP(=S)(OC)Oc1nc(Cl)c(Cl)cc1Cl`, the molecule was classed as inactive. Take `CCOC(=O)C(Cl)Cc1cc(-n2nc(C)n(C(F)F)c2=O)c(F)cc1Cl` (stereo not given): the result was inactive. For `C=CCC1=C(C)[C@@H](OC(=O)[C@@H]2[C@@H](C=C(C)C)C2(C)C)CC1=O`, the outcome was inactive. Consider `O=C(O)c1nc(Cl)ccc1Cl`, for which the result was inactive. As to `CCCCNC(=O)OCC#CI`, the half-maximal activity concentration (AC50) is 9.92 µM (active).

As to `C=CCC1=C(C)C(OC(=O)C2C(C=C(C)C)C2(C)C)CC1=O` (stereo not given), the AC50 was 50 µM (active) and 79.2 µM (active). As for `CCNc1nc(Cl)nc(NCC)n1`, the molecule was called inactive.

As to `CO/C=C(/C(=O)OC)c1ccccc1Oc1cc(Oc2ccccc2C#N)ncn1`, the half-maximal activity concentration (AC50) was 32 µM (active) and 25.5 µM (active) and 12.6 µM (active). For `COC(=O)N(OC)c1ccccc1COc1ccn(-c2ccc(Cl)cc2)n1`, the AC50 is 25 µM (active). For the molecule `Cc1ccc(-c2c(Cl)nc(C#N)n2S(=O)(=O)N(C)C)cc1`, the molecule was called inactive. Turning to `N#CC(CCc1ccc(Cl)cc1)(Cn1cncn1)c1ccccc1` (stereo not given), the AC50 is 50 µM (active). As to `COc1ccc(C(c2ccc(OC)cc2)C(Cl)(Cl)Cl)cc1`, the result was inactive. Consider `CCCCNC(=O)n1c(NC(=O)OC)nc2ccccc21`, for which the call was inactive.

As to `CCCCOC(=O)c1ccccc1C(=O)OCCCC`, the call was inactive.

In the case of `CNC(=O)ON=CC(C)(C)SC`, the molecule was classed as inactive. As for `O=C(Nc1ccccc1)Nc1ccnc(Cl)c1`, the AC50 is 83.9 µM (active).

Turning to `COc1cnc(OC)n2nc(NS(=O)(=O)c3c(OCC(F)F)cccc3C(F)(F)F)nc12`, the result was inactive. The same measure, in the same setting: to `CS/C(C)=N/OC(=O)N(C)SN(C)C(=O)O/N=C(\C)SC` belongs “inactive”; to `CNC(=S)S`, “inactive”; to `CC(C)C1(C)N=C(c2nc3ccccc3cc2C(=O)O)NC1=O` (stereo not given), “inactive”. In the case of `C=CC1(C)OC(=O)N(c2cc(Cl)cc(Cl)c2)C1=O` (stereo not given), the concentration at half-maximal activity (AC50) is 11.1 µM (active).
